Unmarked numbers belong to inactive results. For part of these data: Measured potencies and affinities stand elsewhere. Active and inactive are the calls of the source. Unless noted, how the calls were made is not given here.
Experiments:
[1] = antimalarial activity against Dd2 strain (AID 2302;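 active means growth inhibition above 50% at the single 2 µM test dose, taken to imply half-maximal potency below 2 µM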;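 further: 0% = DMSO untreated growth and 100% = chloroquine plus artemisinin killed control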); settings: P. falciparum Dd2 in RBCs, LDH growth readout, 72 h; at 2 µM; active compounds read high
[2] = human hepatoma cell viability loss – ATP luminescence, cytotoxicity control for P. falciparum antimalarial project, primary screen (AID 2303;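 active means inhibition above 50%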;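 further: 0% = DMSO wells and 100% = digitonin-killed cells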); settings: HepG2 viability, 24-48 h, at 10 µM, active compounds read high
[3] = target: L-lactate dehydrogenase (Plasmodium falciparum (isolate CDC / Honduras)) (UniProt Q27743); assay: PfLDH activity inhibition – cell lysate, 3D7 strain, counter-screen for P. falciparum growth inhibition project (AID 2304);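 further: 0% = vehicle and 100% = reference inhibitor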; settings: P. falciparum 3D7 crude extract, LDH APAD/NBT absorbance; at 2 µM; active compounds read high
[4] = inhibition of 3D7 malaria parasite growth – strain 3D7 (AID 2306);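 further: 0% = DMSO wells and 100% = chloroquine plus artemisinin control wells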; settings: P. falciparum 3D7 erythrocytic growth, LDH absorbance, 72 h; at 2 µM; active compounds read high
[5] = target: Calcium-dependent protein kinase 1 (Plasmodium falciparum (isolate 3D7)) (UniProt P62344); assay: PfCDPK1 kinase inhibitors, biochemical, TCAMS library (AID 1159585; cut-off not given, nearly all actives have IC50 up to about 0.98 µM;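 further: inhibitors leave more ATP so luminescence rises with inhibition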); settings: recombinant PfCDPK1, Kinase-Glo ATP depletion luminescence
[6] = target: Plasmodium falciparum protein kinase 6 (PK6, PF3D7_1337100) (UniProt Q8IDW1); assay: PfPK6 kinase inhibitors, biochemical, TCAMS library (AID 1159586); settings: recombinant PfPK6, Kinase-Glo ATP depletion luminescence
[7] = target: Protein kinase 7 (PK7), Plasmodium falciparum 3D7 (PF3D7_0213400) (UniProt Q7YTF7); assay: inhibition of Plasmodium PK7 catalytic activity – biochemical, TCAMS antimalarial set, Kinase-Glo luminescence (AID 1159587); settings: recombinant PfPK7, Kinase-Glo ATP depletion luminescence
[8] = target: Calcium-dependent protein kinase 4 (Plasmodium falciparum (isolate 3D7)) (UniProt Q8IBS5); assay: PfCDPK4 kinase inhibitors, biochemical, TCAMS library (AID 1159588; cut-off not given, nearly all actives have IC50 up to about 0.91 µM); settings: recombinant PfCDPK4, Kinase-Glo ATP depletion luminescence
Chain of Calcium-dependent protein kinase 4 (Plasmodium falciparum (isolate 3D7)) (Q8IBS5 whole entry, looked up): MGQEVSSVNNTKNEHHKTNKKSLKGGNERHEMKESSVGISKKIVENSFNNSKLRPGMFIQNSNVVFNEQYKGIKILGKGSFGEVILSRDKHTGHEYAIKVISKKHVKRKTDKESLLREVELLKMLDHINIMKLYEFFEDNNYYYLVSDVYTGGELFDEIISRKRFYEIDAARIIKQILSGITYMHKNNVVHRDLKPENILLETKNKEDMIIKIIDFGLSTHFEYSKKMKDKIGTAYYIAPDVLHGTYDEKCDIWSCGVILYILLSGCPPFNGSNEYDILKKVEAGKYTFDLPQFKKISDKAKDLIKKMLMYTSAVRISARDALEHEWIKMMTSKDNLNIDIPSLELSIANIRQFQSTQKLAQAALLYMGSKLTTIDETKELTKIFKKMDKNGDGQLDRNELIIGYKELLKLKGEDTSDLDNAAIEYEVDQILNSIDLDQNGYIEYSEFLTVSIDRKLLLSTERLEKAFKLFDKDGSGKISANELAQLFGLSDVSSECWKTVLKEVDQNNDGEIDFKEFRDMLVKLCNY

Chain of Calcium-dependent protein kinase 1 (Plasmodium falciparum (isolate 3D7)) (P62344 whole entry, looked up): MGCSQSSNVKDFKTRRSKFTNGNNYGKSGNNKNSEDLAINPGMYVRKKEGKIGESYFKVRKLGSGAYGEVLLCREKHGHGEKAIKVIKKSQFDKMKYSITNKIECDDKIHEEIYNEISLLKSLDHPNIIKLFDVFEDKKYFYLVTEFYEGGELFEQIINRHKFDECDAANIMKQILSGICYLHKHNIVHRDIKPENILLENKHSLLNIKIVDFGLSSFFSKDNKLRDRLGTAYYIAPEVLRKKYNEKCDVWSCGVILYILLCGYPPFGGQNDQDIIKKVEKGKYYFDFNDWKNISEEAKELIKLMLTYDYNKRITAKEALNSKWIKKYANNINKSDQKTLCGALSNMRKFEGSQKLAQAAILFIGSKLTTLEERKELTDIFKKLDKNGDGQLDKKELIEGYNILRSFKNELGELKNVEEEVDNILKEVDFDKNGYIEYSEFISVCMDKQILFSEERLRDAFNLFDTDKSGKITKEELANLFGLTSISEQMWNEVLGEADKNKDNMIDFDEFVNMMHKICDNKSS
Chain of L-lactate dehydrogenase (Plasmodium falciparum (isolate CDC / Honduras)) (Q27743 whole entry, looked up): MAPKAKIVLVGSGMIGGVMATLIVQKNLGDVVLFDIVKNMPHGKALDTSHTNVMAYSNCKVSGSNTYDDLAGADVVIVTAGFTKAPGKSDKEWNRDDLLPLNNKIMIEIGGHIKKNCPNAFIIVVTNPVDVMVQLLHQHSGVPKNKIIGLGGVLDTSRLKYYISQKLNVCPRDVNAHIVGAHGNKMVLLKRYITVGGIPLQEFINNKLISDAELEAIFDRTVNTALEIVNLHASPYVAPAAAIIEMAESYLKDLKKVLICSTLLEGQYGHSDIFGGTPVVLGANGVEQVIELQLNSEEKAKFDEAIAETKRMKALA
Chain of Plasmodium falciparum protein kinase 6 (PK6, PF3D7_1337100) (Q8IDW1 1-305): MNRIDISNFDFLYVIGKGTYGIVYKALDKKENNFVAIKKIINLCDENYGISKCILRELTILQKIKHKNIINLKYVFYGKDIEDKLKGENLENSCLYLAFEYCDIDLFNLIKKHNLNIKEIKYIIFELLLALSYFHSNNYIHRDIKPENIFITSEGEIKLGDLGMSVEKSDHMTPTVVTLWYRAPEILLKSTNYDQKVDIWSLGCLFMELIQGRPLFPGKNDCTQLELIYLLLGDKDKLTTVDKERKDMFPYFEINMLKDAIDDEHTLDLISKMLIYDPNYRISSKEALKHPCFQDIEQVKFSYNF
Chain of Protein kinase 7 (PK7), Plasmodium falciparum 3D7 (PF3D7_0213400) (Q7YTF7 1-343): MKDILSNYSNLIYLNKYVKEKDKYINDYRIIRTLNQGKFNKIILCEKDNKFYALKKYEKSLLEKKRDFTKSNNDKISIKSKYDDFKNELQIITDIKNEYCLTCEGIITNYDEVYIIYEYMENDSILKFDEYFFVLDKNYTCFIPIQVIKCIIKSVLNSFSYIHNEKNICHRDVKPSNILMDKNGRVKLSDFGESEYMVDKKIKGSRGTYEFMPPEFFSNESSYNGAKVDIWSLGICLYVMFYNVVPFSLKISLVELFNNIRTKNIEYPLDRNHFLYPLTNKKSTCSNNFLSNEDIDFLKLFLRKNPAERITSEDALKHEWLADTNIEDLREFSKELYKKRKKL

Compound	growth inhibition [1]	inhibition [2]	inhibition [3] [%]	growth inhibition [4]	outcome [5]	outcome [6]	outcome [7]	outcome [8]
COc1cc(Cc2cnc(N)nc2N)cc(OC)c1OCCNC(=O)[C@@H](N)CCC(=O)O	-4%	-1%	-6	96% (active)	inactive	inactive	inactive	inactive
CC(C)c1ccc(OCC(O)CN(C)C(C)C(O)c2ccccc2)c(Br)c1 (configuration not stated)	97% (active)	36%	-3	95% (active)	inactive	inactive	inactive	inactive
CCCN(CCC)C(=O)c1cc(C(=O)N[C@@H](Cc2ccccc2)[C@H](O)CNC(C)(C)c2cccc(OC)c2)cc(N2CCCCS2(=O)=O)c1	74% (active)	16%	-3	99% (active)	inactive	inactive	inactive	inactive
COc1ccc(CNCc2cccc(-c3cccc(-c4nc5ccc(C(F)(F)F)cc5[nH]4)c3)c2)cc1	91% (active)	40%	4	100% (active)	inactive	inactive	inactive	inactive
Cc1cc(-c2cccc(CNCCc3ccc(Cl)cc3)c2)cnc1N	3%	19%	0	90% (active)	inactive	inactive	inactive	inactive
COc1c(Br)cc(Br)cc1-c1ccc(CN2C3CCCC2CCC3)[nH]1	83% (active)	42%	3	88% (active)	inactive	inactive	inactive	inactive
CCCCCCCCCn1c(NCc2cc(Cl)ccc2O)nc2ccccc21	92% (active)	13%	-4	97% (active)	inactive	inactive	inactive	inactive
COc1ccc2nccc([C@@H](O)CN3CCC(NC(=O)/C=C/c4cccc(-c5ccccc5)c4)CC3)c2c1	83% (active)	12%	-5	98% (active)	inactive	inactive	inactive	inactive
OCC1CCN(Cc2ccc(-c3cccc(-c4nc5ccc(C(F)(F)F)cc5[nH]4)c3)cc2)CC1	73% (active)	19%	-4	99% (active)	inactive	inactive	inactive	inactive
CN1CCC(N2CCN(Cc3cccc(-c4ccc(-c5nc6ccc(F)cc6[nH]5)cc4)c3)CC2)CC1	100% (active)	92% (active)	3	100% (active)	inactive	inactive	inactive	inactive
Oc1ccc(CCNCCCCCCNCCc2ccc(Br)cc2)cc1O	5%	2%	-2	99% (active)	inactive	inactive	inactive	inactive
CS(=O)(=O)NCCCNCc1cccc(-c2ccc(-c3nc4ccc(C(F)(F)F)cc4[nH]3)s2)c1	51% (active)	11%	-8	100% (active)	inactive	inactive	inactive	inactive
CC1(C)CCC(C)(C)c2c1ccc(C1CCN(CCCCNC(=O)c3ccc(-c4ccc(C#N)cc4)cc3)CC1)c2OCC(N)=O	100% (active)	99% (active)	-3	102% (active)	inactive	inactive	inactive	inactive
Cc1ccc(F)c(CN2CCC(N3CC(c4ccccc4)(c4ccccc4)OC3=O)CC2)c1Cl	89% (active)	11%	-4	95% (active)	inactive	inactive	inactive	inactive
O=C(/C=C/c1cccc(OC(F)(F)F)c1)NCCCCCN1CCC(c2c[nH]c3ccccc23)CC1	13%	27%	-6	93% (active)	inactive	inactive	inactive	inactive
COCn1ccc2c3c(N)nc(N)nc3ccc21	1%	63% (active)	6	88% (active)	inactive	inactive	inactive	inactive
CCn1c(Sc2ccc(C#N)c([N+](=O)[O-])c2)nnc1-c1ccc(OC)cc1	94% (active)	-8%	2	98% (active)	inactive	inactive	inactive	inactive
Nc1nc(N)c2c(ccc3nccc32)[nH]1	-1%	58% (active)	8	88% (active)	inactive	inactive	inactive	inactive
NS(=O)(=O)c1ccc(CNc2ccc3ncc(-c4ccc(OC(F)(F)F)cc4)n3n2)cc1	99% (active)	10%	-7	97% (active)	inactive	inactive	inactive	inactive
Cc1cc2c(cc1C(F)(F)F)N(C(=O)Nc1cc(OCCN(C)C)cc(C(F)(F)F)c1)CC2	19%	16%	0	101% (active)	inactive	inactive	inactive	inactive

Compound	growth inhibition [1]	inhibition [2]	inhibition [3] [%]	growth inhibition [4]	outcome [5]	outcome [6]	outcome [7]	outcome [8]
O=C(NCC1CCC(C(=O)NCc2cccc3ccccc23)CC1)c1ccc(O)c(-c2ccc(Cl)c(Cl)c2)c1 (configuration not stated)	92% (active)	0%	-6	100% (active)	inactive	inactive	inactive	inactive
CCNc1cc(C(=O)N[C@@H](Cc2cccc(F)c2)[C@H](O)CNC(C)CCCC(C)C)cc(N2CCCCS2(=O)=O)c1 (some centres not stated)	97% (active)	-3%	-4	98% (active)	inactive	inactive	inactive	inactive
Cc1cc(N[C@@H](Cc2ccccc2)C(=O)NCCc2ccccc2)nc(NCCOc2ccccc2)n1	14%	10%	-3	95% (active)	inactive	inactive	inactive	inactive
Cc1ccc(NC(=O)c2ccc(NCCCN(C)Cc3ccccc3)c([N+](=O)[O-])c2)cc1F	61% (active)	12%	-7	101% (active)	inactive	inactive	inactive	inactive
Cc1ccc(C(=O)Nc2ccc(F)cc2)cc1-c1nc(NC2CC(C)(C)NC(C)(C)C2)nc2c1ccc(=O)n2-c1c(F)cccc1F	96% (active)	16%	-2	89% (active)	inactive	inactive	inactive	inactive
O=C(Nc1cc2cc(-c3ccc(CN4CCCCC4)cc3)ccc2n2cnnc12)NC1CCCC1	98% (active)	78% (active)	-4	100% (active)	inactive	inactive	inactive	inactive
Cc1cccc2[nH]c(-c3ccc(-c4ccc(CN5CCN(c6ccc(C#N)cn6)CC5)cc4)s3)nc12	44%	10%	2	98% (active)	inactive	inactive	inactive	inactive
CCCCc1ccc(C(=O)NC2CCN(C[C@H](O)c3ccnc4ccc(OC)cc34)CC2)cc1	22%	24%	-1	91% (active)	inactive	inactive	inactive	inactive
O=C(CSc1n[nH]c(-c2ccccc2Br)n1)c1c[nH]c2ccccc12	95% (active)	7%	-6	100% (active)	inactive	inactive	inactive	inactive
CCN(CCCN1CCCCC1)c1cc(C)nc(Nc2ccc(C(F)(F)F)cc2)n1	99% (active)	26%	-3	102% (active)	inactive	inactive	inactive	inactive
Cc1cc(Nc2ccc(O)cc2)nc2cccc(O)c12	28%	22%	-6	99% (active)	inactive	inactive	inactive	inactive
CCc1cccc2c(C#N)cn(CC(=O)Nc3ccc(OC)cc3)c12	76% (active)	-13%	-3	97% (active)	inactive	inactive	inactive	inactive
CCN1CCN(Cc2c(O)ccc3c(=O)c(Oc4cc(C)cc(C)c4)c(C(F)(F)F)oc23)CC1	90% (active)	6%	3	96% (active)	inactive	inactive	inactive	inactive
O=S(=O)(NCCN1CCCC1)c1ccc(-c2ccc(CNC3Cc4ccccc4C3)cc2)cc1F	75% (active)	33%	-1	101% (active)	inactive	inactive	inactive	inactive
Cc1ccc(F)cc1S(=O)(=O)N1CCCCC(c2ccc(C(F)(F)F)cc2)=N1	75% (active)	8%	7	82% (active)	inactive	inactive	inactive	inactive
CNCCCNc1ccnc2cc(Cl)ccc12	25%	11%	-1	101% (active)	inactive	inactive	inactive	inactive
CCCCCC(C)N=C(Nc1ccc([N+](=O)[O-])cc1O)Nc1ccccc1Br (configuration not stated)	98% (active)	-1%	5	99% (active)	inactive	inactive	inactive	inactive
COc1cc2c(c(Cl)c1OC)CCN(Cc1ccccc1)CC2c1ccc(NC(=O)C(F)(F)F)cc1 (configuration not stated)	79% (active)	0%	-2	85% (active)	inactive	inactive	inactive	inactive
COc1cc(C)nc2ccc(NC(=O)c3ccc(C(=O)Nc4ccc5nc(C)cc(OC)c5c4)cc3)cc12	72% (active)	27%	-5	96% (active)	inactive	inactive	inactive	inactive

Reference: PubChem BioAssay
